The nature of experiment [1]: Wnt pathway potentiators raising nuclear beta-catenin – imaging, WNT3A-conditioned medium, mouse C2C12, NPC library, primary screen (AID 1117326; in the data active = nuclear beta-catenin stimulation mostly above about 4.2%, no sharp cut-off; inactive = mostly below about 10%). Particulars: stronger effect = higher value.
The nature of experiment [2]: stimulators of insulin release from INS-1E, primary screen, cell-based, 5 mM glucose, NPC library (AID 1117329;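 active = compound raises insulin release from rat beta cells at 5 mM glucose, no numeric limit stated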). Particulars: rat INS-1E insulin secretion, at 10 µM, stronger effect = higher value.
Experiment [3] in a line: growth inhibition of GSK3B-pretreated HCT116 cells – cell-based, CellTiter-Glo, 0.2 to 20 µM (AID 1117336;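 active = compounds lowering colon cancer cell viability after pretreatment blocking the GSK3B kinase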). Particulars: HCT116 viability after GSK3B inhibitor, at 20 µM, stronger effect = higher value. (In general: In ATP-based viability assays light output follows the ATP content of the culture.)
Experiment [4] in a line: inhibition of endothelial tube formation, primary screen, imaging, VEGF stimulated, CD31 staining, tube area, NPC library (AID 1117340;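 active = compound that reduces growth-factor-driven endothelial tube area in a mixed cell culture, no cutoff stated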). Particulars: VEGF-stimulated ADSC/ECFC co-culture, at 10 µM, stronger effect = higher value.
Experiment [5] is described as follows: GLP1 release stimulators, primary, NCI-H716, NPC library (AID 1117341;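 active = compound raises GLP1 secretion from the human gut endocrine cells, with no numeric limit stated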). The following applies: NCI-H716 cells, at 10 µM, stronger effect = higher value.
Experiment [6] can be described thus: HCT116 colon cancer cell growth inhibition, primary screen, CellTiter-Glo luminescence, NPC library (AID 1117342;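 active = compounds that lower survival of HCT116 colon cancer cells in the luminescence readout, no numeric limit stated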). The following applies: at 20 µM (top of the series).
The nature of experiment [7]: reduced SW480 viability measured with CellTiter-Glo, NPC library, primary (AID 1117343;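 active = compounds that lower viability of the colon cancer cells in the luminescence readout, with no numeric limit stated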). The following applies: CellTiter-Glo luminescence; at 20 µM (top of the series) unless noted.
Experiment [8] can be described thus: NPC library primary testing for decreased DLD-1 cell viability via CellTiter-Glo (AID 1117346;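 active = compounds that lower survival of DLD-1 colon cancer cells in the luminescence readout, no cutoff given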). The following applies: DLD-1 viability, CellTiter-Glo luminescence; at 20 µM (top of the series).
The nature of experiment [9]: viability loss with induced miR-34 in A549 – imaging, A549 dox-inducible miR-34, nuclei and caspase counts, primary screen (AID 1347080). Particulars: A549 miR-34 inducible, Hoechst nuclei count, 48 h.
Experiment [10] is described as follows: MELAS cybrid and Rieske KO viability enhancers – cell-based, MELAS cybrids, Rieske KO mouse fibroblasts, CellTiter-Glo, primary screen (AID 1508586;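 active = mean z-score across replicates of 1.96 or higher in either the MELAS or the Rieske mutant cell line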;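 note: z relative to plate mean and SD of compound and empty wells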). Particulars: low glucose.
The nature of experiment [11]: galactose survival enhancers in mitochondrial complex I cybrids – cell-based, galactose medium, ATP luminescence, primary screen (AID 1645843;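 active = z-score of at least 1.8 in each of two replicates, scored against plate mean and spread of sample wells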;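 note: positive z means more ATP and so rescue of galactose-driven cybrid death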). The following applies: complex I mutant cybrid cells, 72 h, stronger effect = higher value.
The nature of experiment [12]: compounds altering viability of human ES cells (AID 493140; call rule not given here;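 note: cells exposed to compounds for four days before counting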). Particulars: human embryonic stem cell survival screen; stronger effect = higher value.
Experiment [13] can be described thus: P. berghei load reduction in hepatocytes – cell-based, HepG2, luciferase luminescence, HepG2 viability, primary screen (AID 624349; in the data active = parasite load remaining mostly below about 12%, no sharp cut-off; inactive = mostly above about 10%;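 note: 100% = mean of DMSO negative control wells on the same plate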). The following applies: P. berghei liver stage in HepG2, luciferase luminescence, concentration not given here; parasite load remaining: stronger effect = lower value; viability: measured here: HepG2 viability without parasites.
For experiment [14], the target named is NAD(+) hydrolase SARM1 (Homo sapiens) (UniProt Q6SZW1). Briefly: blocking NAD cleavage by SARM1 SAM-TIR – cell lysate, NAD-Glo luminescence (AID 1508614;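 active = compound whose remaining NAD level is above about 45 nM, limit read from the data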;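 note: higher remaining NAD means stronger inhibition of SARM1 NADase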). Particulars: SAM-TIR HEK293T lysate NADase, at 1 µM, stronger effect = higher value.
Where [15] appears, read: stronger effect = lower value, cell number ratio, induced over uninduced.
Setting [16] is: measured here: relative caspase fold change +Dox/-Dox.
[17] abbreviates: measured here: total cells with miR-34 induction, stronger effect = lower value.
The mark [18] stands for this setting: measured here: total cells without miR-34 induction.
Where [19] appears, read: MELAS cybrid survival, CellTiter-Glo 48 h, stronger effect = higher value.
Setting [20] is: Rieske KO mouse fibroblast survival, CellTiter-Glo 72 h.

The source of these data is PubChem BioAssay.

Where “and” joins values, the source holds several entries; their conditions need not be identical. Identical values can stand only once. Calls of active or inactive are those of the source.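 Rule for the calls, unless noted: active = compounds whose cell count with miR-34 switched on is under 0.7 times the count with it off; inactive = the rest.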

Sequence of NAD(+) hydrolase SARM1 (Homo sapiens) (Q6SZW1 whole entry, looked up): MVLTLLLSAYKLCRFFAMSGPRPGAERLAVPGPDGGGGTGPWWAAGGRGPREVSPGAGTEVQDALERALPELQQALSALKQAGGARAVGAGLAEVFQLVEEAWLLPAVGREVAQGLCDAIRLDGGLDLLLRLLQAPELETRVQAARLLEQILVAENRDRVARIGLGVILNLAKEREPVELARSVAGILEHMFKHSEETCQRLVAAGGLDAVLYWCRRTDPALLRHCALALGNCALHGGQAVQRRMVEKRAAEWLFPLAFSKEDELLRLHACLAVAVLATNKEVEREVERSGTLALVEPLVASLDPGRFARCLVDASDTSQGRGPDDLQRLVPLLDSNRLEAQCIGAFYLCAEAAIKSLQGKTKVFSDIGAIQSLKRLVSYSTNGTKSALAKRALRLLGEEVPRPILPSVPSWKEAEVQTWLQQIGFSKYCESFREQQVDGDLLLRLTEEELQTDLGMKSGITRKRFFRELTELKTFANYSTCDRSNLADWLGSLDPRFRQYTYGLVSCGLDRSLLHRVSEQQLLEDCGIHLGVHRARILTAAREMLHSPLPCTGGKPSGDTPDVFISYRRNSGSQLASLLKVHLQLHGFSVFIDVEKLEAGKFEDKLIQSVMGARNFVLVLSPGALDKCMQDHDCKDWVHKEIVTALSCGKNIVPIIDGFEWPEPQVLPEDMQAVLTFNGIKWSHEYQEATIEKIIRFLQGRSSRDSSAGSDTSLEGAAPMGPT

Turning to `O=c1[nH]c(=O)c2[nH]c(=O)[nH]c2[nH]1`, the nuclear beta-catenin stimulation in experiment [1] (at 10 µM) was -2.4% (inactive); in experiment [1] (stimulation, at 2 µM), -1.6%. For the same molecule, in [2], the insulin secretion stimulation was -0.2% (inactive). Moreover, in experiment [3], the viability decrease is -5.9% (inactive). Also, in experiment [4], the tube area decrease is 8.1% (inactive). Moreover, the GLP1 secretion stimulation in experiment [5] is -2.2% (inactive). Besides, the inhibition of viability in experiment [6] was -5.8% (inactive). The values for the viability decrease (inhibition) in experiment [7] and in experiment [8] were -9.2% (inactive) and 9.1% (inactive), respectively. The values for the fold change in experiment [9] (setting [15]) and in experiment [9] (setting [16]) were 0.877 (inactive) and 0.666, respectively. In addition, the cell count in [9] (setting [17]) is 8320; in experiment [9] (setting [18]), 9490. Moreover, the z-score was 0.618 (inactive) in experiment [10] (setting [19]), 0.253 in [10] (setting [20]) and 0.705 (inactive) in [11].
Usually viability stands for a read-out of living cells in per cent, often relative to untreated cells. Turning to `CCN[C@H]1CN(CCCOC)S(=O)(=O)c2sc(S(N)(=O)=O)cc21`, the survival in experiment [12] was 9.25 (inactive). Further, the parasite load remaining in [13] was 113% (inactive) and 65.9% (inactive). Also, in experiment [13], the viability was 109% and 72.4%. Besides, the nuclear beta-catenin stimulation is 1.3% (inactive) in [1] (at 10 µM) and 1.1% in experiment [1] (stimulation, at 2 µM). Further, the insulin secretion stimulation in experiment [2] was 3.9% (inactive). In addition, the viability decrease in [3] was -7.1% (inactive). Further, the tube area decrease in experiment [4] is -15% (inactive). Besides, the GLP1 secretion stimulation in [5] was 0.6% (inactive). Further, the inhibition of viability in experiment [6] is 6.4% (inactive). In addition, the viability decrease (inhibition) in experiment [7] is 7.5% (inactive); in experiment [8] it was 14.9% (inactive). Also, the fold change was 0.831 (inactive) in experiment [9] (setting [15]) and 1.12 in experiment [9] (setting [16]). For the same molecule, the cell count came out at 8040 in experiment [9] (setting [17]) and 9670 in experiment [9] (setting [18]). The z-score in experiment [10] (setting [19]) was 0.333 (inactive); in experiment [10] (setting [20]) it was 0.0327. For the same molecule, in [14], the remaining NAD was 10 nM (inactive).
As to `COc1ccc(C=CC(=O)Nc2ccccc2C(=O)O)cc1OC`, the nuclear beta-catenin stimulation was -1.3% (inactive) in experiment [1] (at 10 µM) and 2.1% in experiment [1] (stimulation, at 2 µM). Also, the insulin secretion stimulation in experiment [2] was 0.9% (inactive). In addition, in experiment [3], the viability decrease is 4.3% (inactive). Besides, the tube area decrease in experiment [4] was -1.3% (inactive). In addition, in experiment [5], the GLP1 secretion stimulation is -5.7% (inactive). Also, the inhibition of viability in experiment [6] is -5.8% (inactive). Besides, the viability decrease (inhibition) is 4.8% (inactive) in experiment [7] and -29.2% (inactive) in experiment [8]. Moreover, the fold change in experiment [9] (setting [15]) is 0.906 (inactive) and 0.975 (inactive); in [9] (setting [16]), 1.48 and 0.856. Also, the cell count is 9440 and 8000 in [9] (setting [17]); 10400 and 8210 in experiment [9] (setting [18]). The z-score in [10] (setting [19]) is -0.386 (inactive); in experiment [10] (setting [20]) it was 0.573; in experiment [11], 0.955 (inactive).
Take `CN1CCN(C2=Nc3ccccc3Sc3ccc(Cl)cc32)CC1`: the parasite load remaining in experiment [13] is 45.5% (inactive). Besides, the viability in [13] worked out at 130%. In addition, the nuclear beta-catenin stimulation in experiment [1] (at 10 µM) is -0.4% (inactive); in experiment [1] (stimulation, at 2 µM) it was -0.2%. Further, the insulin secretion stimulation in experiment [2] was 16.1% (inactive). The viability decrease in [3] was 83.3% (active). The tube area decrease in experiment [4] was 39.2% (inactive). For the same molecule, the GLP1 secretion stimulation in [5] is 19% (inactive). Further, the inhibition of viability in experiment [6] is 79.7% (active). In addition, the viability decrease (inhibition) in [7] was 116% (active); in experiment [8], 72.4% (active). In addition, the fold change was 0.882 (inactive) in experiment [9] (setting [15]) and 1.18 in experiment [9] (setting [16]). In addition, the cell count in experiment [9] (setting [17]) turned out to be 8380; in experiment [9] (setting [18]), 9490. In addition, the z-score is -0.876 (inactive) in experiment [10] (setting [19]), 0.707 in [10] (setting [20]) and -0.54 (inactive) in [11].
Take `COc1cc(C=O)ccc1O`: the nuclear beta-catenin stimulation in experiment [1] (at 10 µM) is 1.6% (inactive); in [1] (stimulation, at 2 µM), 0.8%. Moreover, the insulin secretion stimulation in experiment [2] is 0.7% (inactive). For the same molecule, in [3], the viability decrease is 1.37% (inactive). Moreover, the tube area decrease in experiment [4] was 1.2% (inactive). In addition, in experiment [5], the GLP1 secretion stimulation was 0.6% (inactive). The inhibition of viability in experiment [6] is -10.3% (inactive). In addition, the viability decrease (inhibition) is 49.1% (inactive) in [7] and 3.27% (inactive) in [8]. Also, the fold change in [9] (setting [15]) was 0.931 (inactive); in experiment [9] (setting [16]), 0.545. In addition, the cell count is 7990 in experiment [9] (setting [17]) and 8590 in [9] (setting [18]). Further, the z-score in experiment [10] (setting [19]) was -0.504 (inactive); in experiment [10] (setting [20]) it was -0.136.
